Source: PubChem BioAssay AID1159580 (chemical genetic matrix, 2015)
Out of some 5,500 compounds screened, about 2,000 (36%) were called active. Inconclusive results (about 18%) are left out. Cut-off read from the data, not from the text of the source: active = normalized growth mostly below about 0.91 (no sharp cut-off); inconclusive = no clear call, values can overlap the other calls; inactive = mostly above about 0.92. Some of the results follow.

Experiment: chemical genetic growth profiling, strain panel (AID 1159580);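 note: tested at 20 µM; growth read once vehicle control cultures reached saturation at 30 °C; 1 = growth at the plate median or of vehicle wells; lower values mean less growth of the strain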
Conditions: S. cerevisiae deletion strains, growth OD

Measured: normalized growth

Nc1ncnc2c1ncn2C1CCCO1 (stereo not drawn)
inactive: locus YAL013W, strain DEP1, active compounds read low 1.03 | locus YAL040C, strain CLN3, active compounds read low 1.03 | locus YCL061C, strain MRC1 (second series), active compounds read low 0.997 | locus YDR363W, strain ESC2, active compounds read low 1.02 | locus YER002W, strain NOP16, active compounds read low 0.967 | locus YJR075W, strain HOC1, active compounds read low 1.02 | locus YMR307W, strain GAS1, active compounds read low 1 | locus YNL153C, strain GIM3, active compounds read low 0.989 | locus YNL175C, strain NOP13, active compounds read low 0.986 | locus YNL197C, strain WHI3, active compounds read low 0.967 | locus YNL224C, strain SQS1, active compounds read low 1 | locus YOR083W, strain WHI5 (second series), active compounds read low 0.977 | locus YPL055C, strain LGE1, active compounds read low 1.02
